Experimental findings from PubChem BioAssay (NCATS) are described below.

SMILES strings stand for the structures. Results filed as inconclusive are left out. A call without a number means that no potency is given here. Calls of active or inactive are those of the source. The call rests on the fitted dose curve; in most records, active means well fitted inhibition curve with a large enough effect; inconclusive means small, poorly fitted or top-dose-only effect; inactive means flat fitted curve, though single readings scatter.

Assay [1] has as its target Glutathione peroxidase 1 (Homo sapiens) (UniProt P07203). In words: Primary qHTS Assay for Inhibitors of Recombinant Selenoprotein Glutathione Peroxidase 1 (GPX1) (AID 1845191). Summed up:
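Recombinant GPX1 (10 nM final) was preincubated with compound for 30 min at room temperature, then reacted with 1 mM GSH, 0.5 mM CHP, 0.5 mM NADPH and 100 nM glutathione reductase; NADPH fluorescence (340/450 nm) was read at 0 and 15 min.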

Assay [2] concerns the target Phospholipid hydroperoxide glutathione peroxidase GPX4 (Homo sapiens) (UniProt P36969). Nature of the assay: Primary qHTS Assay for Inhibitors of Recombinant Selenoprotein Glutathione Peroxidase 4 (GPX4) (AID 1845192). In short, it runs like this:
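GR-coupled readout: 100 nM GR, 1 mM GSH, 0.5 mM NADPH; NADPH fluorescence (ex 340/em 450 nm) read at t=0 and after 15 min RT. GPX4 200 nM, preincubated 30 min with compound; substrate 0.5 mM CHP.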
Further: nearly all actives have a fitted effect of over 65% in size.

Glutathione peroxidase 1 (Homo sapiens), sequence (P07203 whole entry, looked up): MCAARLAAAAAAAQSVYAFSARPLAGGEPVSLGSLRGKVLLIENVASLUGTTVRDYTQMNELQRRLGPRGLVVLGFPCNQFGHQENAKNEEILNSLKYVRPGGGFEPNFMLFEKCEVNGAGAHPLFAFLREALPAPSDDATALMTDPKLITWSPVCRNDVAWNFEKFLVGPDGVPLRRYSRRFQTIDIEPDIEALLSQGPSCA
Phospholipid hydroperoxide glutathione peroxidase GPX4 (Homo sapiens), sequence (P36969 whole entry, looked up): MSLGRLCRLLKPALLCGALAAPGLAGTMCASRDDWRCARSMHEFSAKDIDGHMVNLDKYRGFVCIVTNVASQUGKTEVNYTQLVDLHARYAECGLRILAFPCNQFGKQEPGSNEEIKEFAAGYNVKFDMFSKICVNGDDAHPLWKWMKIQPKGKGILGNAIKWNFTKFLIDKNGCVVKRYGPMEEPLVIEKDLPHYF

For `C#Cc1cccc(Nc2ncnc3cc(OCCOC)c(OCCO)cc23)c1`, the Potency entry in assay [1] and in assay [2] was “inactive” throughout.

For `NC(=O)Nc1sc(-c2ccc(F)cc2)cc1C(N)=O`, in assay [1], the Potency result is “inactive”.

`CCNC(=O)c1cc2c(-c3cc(OCCN4CCCC4)c(Cl)cc3Cl)nc(N)nc2s1`: the Potency result in assay [1] is “inactive”.

Regarding `COc1cc(OC)c(NC(=O)Nc2cc(C)on2)cc1Cl`, the Potency result in assay [1] and in assay [2] was “inactive” throughout.

With `O=C(Nc1nnc(-c2ccco2)o1)c1cc(-c2ccccc2)nc2ccccc12`, the Potency result in assay [1] was “inactive”.

Turning to `O=C(c1ccc(F)cc1)N1CCC[C@H](c2nc(-c3ccc(F)cc3)no2)C1`, the Potency entry in assay [1] and in assay [2] was “inactive” throughout.

Take `O=C1CSC(=O)N1C(CCc1ccncc1)COc1ccc(-c2cccc([N+](=O)[O-])c2)cc1` (stereo not given): the Potency result in assay [1] and in assay [2] was “inactive” in each case.

With `OC[C@H]1OC(O)C[C@@H](O)[C@H]1O` (stereo not given in full), the Potency result in assay [1] was “inactive”.

As for `C=C[C@@H]1CN2CCC1C[C@H]2[C@H](O)c1ccnc2ccc(OC)cc12` (stereo not given in full), in assay [1], the Potency result is “inactive”.

Turning to `C=CC(=O)N1CCc2ccc(-n3c(=O)ccc4cnc5ccc(-c6cnn(C)c6)cc5c43)cc21`, the Potency result in assay [1] and in assay [2] was “inactive” throughout.

For `COc1cc(C[C@@H](CO)[C@H](CO)Cc2ccc(O)c(OC)c2)ccc1O`, the Potency entry in assay [1] and in assay [2] was “inactive” in each case.

Take `NC[C@H]1O[C@H](O[C@H]2[C@@H](O)[C@@H](O[C@H]3O[C@H](CO)[C@@H](O)[C@H](N)[C@@H]3O)[C@H](N)C[C@@H]2N)[C@H](N)C[C@H]1O`: the outcome in assay [1] was “inactive [at 9.52 µM]”.

`CCc1ccc(C(=O)Nc2cc(CN3CCN(C)CC3)cc(C(F)(F)F)c2)cc1C#Cc1cnc2ccnn2c1`: the Potency entry in assay [1] and in assay [2] was “inactive” in each case.

On to `CCCCCCCCCCCCc1ccc(S(=O)(=O)Nc2nncs2)cc1`, for which the Potency entry in assay [1] was “inactive”.

With `CC(C)NC[C@@H](C(=O)N1CCN(c2ncnc3c2[C@H](C)C[C@H]3O)CC1)c1ccc(Cl)cc1`, the Potency entry in assay [1] and in assay [2] was “inactive” throughout.

Take `CC(C)c1cnn2c(NCc3ccccc3)cc(NCCCCCCN)nc12`: the Potency result in assay [1] and in assay [2] was “inactive” in each case.

Regarding `CS(=O)(=O)N1CCc2c(-c3cnc(N)nc3)nc(N3CCOCC3)nc21`, the Potency entry in assay [1] and in assay [2] was “inactive” in each case.

On to `COc1ccc(Nc2cc(-c3cnc(N)nc3)nc(N3CCOCC3)n2)cn1`, for which the Potency entry in assay [1] and in assay [2] was “inactive” throughout.

In the case of `Cc1ccccc1C(=O)Nc1ccc(C(=O)N2CCCC(O)c3cc(Cl)ccc32)c(C)c1` (stereo not given), the Potency result in assay [1] is “inactive”.

Regarding `CCCNS(=O)(=O)Nc1ncnc(OCCOc2ncc(Br)cn2)c1-c1ccc(Br)cc1`, the Potency result in assay [1] and in assay [2] was “inactive” each time.

On to `N#CNC(=NCCCCCCOc1ccc(Cl)cc1)Nc1ccncc1`, for which the Potency result in assay [1] and in assay [2] was “inactive” each time.

On to `O=c1ccn([C@@H]2O[C@H](CO)[C@H](O)[C@@H]2F)c(=O)[nH]1`, for which the Potency entry in assay [1] and in assay [2] was “inactive” throughout.

Turning to `Oc1cc(-c2nc(-c3ccccc3)[nH]c2-c2ccncc2)ccc1Cl`, the Potency result in assay [1] and in assay [2] was “inactive” throughout.

Turning to `CC(C=CC=C(C)C=CC1=C(C)CCCC1(C)C)=CC=CC=C(C)C=CC=C(C)C=CC1=C(C)CCCC1(C)C`, in assay [1], the outcome was “inactive [at 0.4 µM]”.

In the case of `CCOC(=O)C1=C(C)NC(=S)NC1c1cccc(O)c1` (stereo not given), the Potency entry in assay [1] and in assay [2] was “inactive” in each case.

For the compound `COc1ccc(C[C@@H](C)[C@@H](C)Cc2ccc(OC)c(OC)c2)cc1OC`, the Potency result in assay [1] is “inactive”.

In the case of `CCCCC(=O)O[C@]1(C(=O)CO)[C@@H](C)C[C@H]2[C@@H]3CCC4=CC(=O)C=C[C@]4(C)[C@@]3(F)[C@@H](O)C[C@@]21C`, in assay [1], the Potency entry is “inactive”.

For `CCN(C(=O)c1c(O)c2c(Cl)cccc2n(C)c1=O)c1ccccc1`, the Potency entry in assay [1] and in assay [2] was “inactive” in each case.

As for `CN(C)CC(=O)N1CCC(c2ccc(NC(=O)c3ncc(C#N)[nH]3)c(C3=CCCCC3)c2)CC1`, in assay [1], the Potency entry is “inactive”.

For the compound `O=C(O)CCCCCC(=O)NN=C1CCCC1`, the Potency entry in assay [1] and in assay [2] was “inactive” in each case.

For the compound `C[N+](C)([O-])CCNc1ccc(NCC[N+](C)(C)[O-])c2c1C(=O)c1c(O)ccc(O)c1C2=O`, the Potency entry in assay [1] and in assay [2] was “inactive” each time.

With `CCCCCCCCc1ccc(CCC(N)(CO)CO)cc1`, the Potency result in assay [1] and in assay [2] was “inactive” in each case.

Turning to `NC(=NCCCCCCN=C(N)N=C(N)Nc1ccc(Cl)cc1)N=C(N)Nc1ccc(Cl)cc1`, the Potency entry in assay [1] and in assay [2] was “inactive” in each case.

Regarding `CC(Oc1ccc(O)cc1)(P(=O)(O)O)P(=O)(O)O`, the Potency entry in assay [1] and in assay [2] was “inactive” in each case.

With `Oc1cc2c(cc1O)C1c3ccc(O)c(O)c3OCC1(O)C2` (stereo not given), the Potency entry in assay [1] and in assay [2] was “inactive” in each case.

Consider `CC(=O)O[C@H]1C[C@@H]2CC[C@H]3[C@H]4C[C@H]([N+]5(C)CCCCC5)[C@@H](OC(C)=O)[C@@]4(C)CC[C@@H]3[C@@]2(C)C[C@H]1[N+]1(C)CCCCC1`, for which the Potency entry in assay [1] and in assay [2] was “inactive” each time.
